About 5,500 (1.4%) of roughly 400,000 compounds were called active. A call without a number means that no potency is given here. Another 9% or so got no clear call; they are omitted. Calls follow the shape of the dose curve; as a rule, active = well fitted cell-killing curve with a large enough effect; inconclusive = small, poorly fitted or top-dose-only effect, or effect the other way; inactive = flat fitted curve, though single readings scatter. The full list was thinned out, with actives kept by preference.
Assay: qHTS assay for MDR1-selective chemotherapeutics: Primary screen using the parental adenocarcinoma cell KB-3-1; also: nearly all actives have a fitted effect of over 60% in size
Settings: KB-3-1 viability, CellTiter-Glo ATP luminescence, 72 h; series mostly up to 46.1 µM
Outline: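 Screening of KB-3-1 cells (DMEM, 10% FBS, phenol-red free) ran from lowest to highest compound concentration; after 72 h at 37 °C viability was read luminescently and curves fitted.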
Potency is read from the fitted curve at half-maximal effect.

| Structure (SMILES) | Potency |
| --- | --- |
| CCOc1ccc(Br)cc1CSC(=N)N | 23.1 µM (active) |
| Cc1ccc(NC(=S)N(CCCN2CCCC2)Cc2cccn2Cc2ccc(Cl)cc2)cc1 | 20.6 µM (active) |
| CC1CCCCN1Cc1c(O)ccc2c(=O)c(-c3cccc(Cl)c3)c(C(F)(F)F)oc12 (centres undefined) | inactive |
| COc1ccccc1N1CCN(CCCNC(=O)c2cnn(-c3ccccc3Cl)c2C2CCN(C(=O)OC(C)(C)C)CC2)CC1 | inactive |
| COc1ccc(S(=O)(=O)Nc2ccc3oc(C)c(C(C)=O)c3c2)cc1 | 3.26 µM (active) |
| Cc1ccccc1-c1cc(C(=O)NCc2cccs2)n(CC2CC(c3cccnc3)=NO2)n1 (centres undefined) | 18.4 µM (active) |
| Cc1nc2ccccc2c(=O)n1-c1ccc(NS(=O)(=O)c2ccc(F)cc2F)cc1 | inactive |
| CCOc1ccccc1NC(=O)c1ccc2c(c1)CCN2S(=O)(=O)c1ccc(C)cc1 | inactive |
| Cn1nc(-c2ccccc2)c(-c2nc(-c3ccc(Cl)cc3)no2)c1Cl | inactive |
| COc1ccc(-c2csc(-c3c(N)c(C(=O)c4ccc(OC)c(OC)c4)n4ccccc34)n2)cc1 | inactive |
| CC1CN(C(=O)N2CCC(C(=O)NCc3cccs3)CC2)c2ccccc2O1 (centres undefined) | inactive |
| O=[N+]([O-])c1ccc(C=Nc2ccc(Cl)cc2Cl)s1 | 16.4 µM (active) |
| Cc1ccc(Nc2nc3ccccc3nc2-n2nc(C)cc2C)c(Cl)c1 | inactive |
| COc1ccc(CCNc2ncnc3onc(-c4ccc(Cl)cc4)c23)c(OC)c1 | inactive |
| O=C(Cc1ccc([N+](=O)[O-])cc1)NCCc1ccc2c(c1)OCO2 | inactive |
| COc1ccc(-c2onc(C)c2C)cc1S(=O)(=O)NCC1CCN(Cc2cccc(F)c2)CC1 | inactive |
| CCOC(=O)C=Cc1ccc(C(=O)OCC)[nH]1 | 7.31 µM (active) |
| COc1ccc(-c2noc(CCC(=O)N(C)c3ccccc3C)n2)cc1 | inactive |
| COc1cccc(CNC(=O)Cc2csc3nc(-c4ccccc4)cn23)c1 | inactive |
| COc1ccc(CC(=O)Nc2ccc(-c3nc4ccccc4s3)c(C)c2)cc1 | inactive |

| Structure (SMILES) | Potency |
| --- | --- |
| COc1cc2c(-c3ccc4c(c3)OCO4)c(-c3ccsc3)oc(=O)c2cc1OC | inactive |
| CCCCC12CN3CC(C)(CN(C1)C3c1ccc(O)c(OC)c1)C2=O (centres undefined) | inactive |
| Cn1c(-c2ccccc2)c[n+]2c1CCCCC2 | inactive |
| Cc1cccc(NS(=O)(=O)c2ccc(-c3cnc(C4CC4)o3)cc2)c1 | 1.46 µM (active) |
| COc1ccc(C)cc1NC(=O)CCS(=O)(=O)c1cccc2nonc12 | inactive |
| COc1ccc(NC(=O)CSc2nc3ccccc3[nH]2)cc1 | inactive |
| COc1ccc(NC(=O)COC(=O)C2COc3ccccc3O2)cc1 (centres undefined) | inactive |
| Cc1ccc(F)cc1S(=O)(=O)N1CCC(c2nc3ccccc3s2)CC1 | inactive |
| COc1nc(N=C(N)N)nc2c(C)cccc12 | inactive |
| Cc1cccc(C(=O)N2CCc3cc(CNC(=O)Cc4ccc(F)cc4)ccc32)c1 | inactive |
| COc1ccccc1/C=N/N1CCN(Cc2ccccc2Cl)CC1 | inactive |
| COc1ccc(-c2c(C)cc3oc(=O)cc(-c4ccccc4)c3c2C)cc1C=O | inactive |
| COc1ccc(-c2cc(-c3nc(-c4cc(OC)c(OC)c(OC)c4)no3)[nH]n2)c(OC)c1 | inactive |
| COc1ccccc1Nc1nc(N)nc(N)c1S(=O)(=O)c1ccccc1 | inactive |
| COc1cc(OC)cc(C(=O)N[C@H](C(=O)Nc2nc3ccccc3[nH]2)C(C)C)c1 | 1.64 µM (active) |
| CC(=O)N1c2ccc(S(=O)(=O)N3CCCCCC3)cc2CC1C(=O)NCc1ccccc1C (centres undefined) | inactive |
| COc1ccc(CNc2nc(NCc3ccc(OC)cc3)c3ncn(C4CCCC4)c3n2)cc1 | 6.51 µM (active) |
| O=C(CCc1nc(CN2CCN(S(=O)(=O)c3ccc(Cl)cc3)CC2)no1)N1CCCCC1 | inactive |
| O=C(NCC(c1cccnc1)N1CCc2ccccc21)c1cccc(C(F)(F)F)c1 (centres undefined) | inactive |

— PubChem BioAssay AID1347075 (National Center for Advancing Translational Sciences (NCATS), 2019)
